# In PubChem BioAssay AID1159580 (chemical genetic matrix, 2015):
# “And” between values parts separate entries of the source, which are not always exact repeats. Identical values can stand only once. The campaign covered roughly 5,500 compounds. About 2,000 (36%) were called active. Another 18% or so got no clear call; they are omitted. Rule as the data show it: active = normalized growth mostly below about 0.91 (no sharp cut-off); inconclusive = no clear call, values can overlap the other calls; inactive = mostly above about 0.92. This is one part of the list. Some structures have more than one record in an assay (separate samples or runs), and their calls can disagree.
# Assay: chemical genetic growth profiling, strain panel (AID 1159580);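 also: tested at 20 µM; growth read once vehicle control cultures reached saturation at 30 °C; 1 = growth at the plate median or of vehicle wells; lower values mean less growth of the strain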
# Conditions: S. cerevisiae deletion strains, growth OD
compound,measurement,setting,value
CCN(CC)CCCC(C)Nc1c2ccc(Cl)cc2nc2ccc(OC)cc12 (stereo unspecified),normalized growth,"locus YAL013W, strain DEP1, stronger effect = lower value",0.992 (inactive)
same,normalized growth,"locus YAL021C, strain ccr4, stronger effect = lower value",0.906 (active)
same,normalized growth,"locus YAL026C, strain drs2, stronger effect = lower value",0.994 (inactive)
same,normalized growth,"locus YAL030W, strain snc1, stronger effect = lower value",1.02 (inactive)
same,normalized growth,"locus YAL040C, strain CLN3, stronger effect = lower value",0.972 (inactive)
same,normalized growth,"locus YBL061C, strain skt5, stronger effect = lower value",1.03 (inactive)
same,normalized growth,"locus YBR009C, strain hhf1, stronger effect = lower value",0.894 (active)
same,normalized growth,"locus YBR021W, strain FUR4, stronger effect = lower value",0.89 (inactive)
same,normalized growth,"locus YBR023C, strain chs3, stronger effect = lower value",0.984 (inactive)
same,normalized growth,"locus YBR171W, strain sec66, stronger effect = lower value",1.05 (inactive)
same,normalized growth,"locus YBR229C, strain ROT2, stronger effect = lower value",0.87 (active)
same,normalized growth,"locus YBR231C, strain swc5, stronger effect = lower value",0.978 (inactive)
same,normalized growth,"locus YBR279W, strain paf1, stronger effect = lower value",0.966 (inactive)
same,normalized growth,"locus YCL011C, strain gbp2, stronger effect = lower value",0.965 (inactive)
same,normalized growth,"locus YCL016C, strain dcc1, stronger effect = lower value",0.844 (active)
same,normalized growth,"locus YCL029C, strain bik1, stronger effect = lower value",0.479 (active)
same,normalized growth,"locus YCL061C, strain MRC1 (second series), stronger effect = lower value",0.917 (active)
same,normalized growth,"locus YCL061C, strain MRC1, stronger effect = lower value",1.01 (inactive)
same,normalized growth,"locus YCL069W, strain vba3, stronger effect = lower value",1.01 (inactive)
same,normalized growth,"locus YCR088W, strain abp1, stronger effect = lower value",1.03 (inactive)
same,normalized growth,"locus YDL005C, strain med2, stronger effect = lower value",1.01 (inactive)
same,normalized growth,"locus YDL035C, strain GPR1, stronger effect = lower value",0.627 (active)
same,normalized growth,"locus YDL040C, strain nat1, stronger effect = lower value",1.03 (inactive)
same,normalized growth,"locus YDL074C, strain BRE1, stronger effect = lower value",0.511 (active)
same,normalized growth,"locus YDL101C, strain DUN1, stronger effect = lower value",0.728 (active)
same,normalized growth,"locus YDL134C, strain PPH21, stronger effect = lower value",0.771 (active)
same,normalized growth,"locus YDL185W, strain tfp1, stronger effect = lower value",1.01 (inactive)
same,normalized growth,"locus YDL192W, strain arf1, stronger effect = lower value",0.669 (active)
same,normalized growth,"locus YDR001C, strain nth1, stronger effect = lower value",1.04 (inactive)
same,normalized growth,"locus YDR069C, strain doa4, stronger effect = lower value",0.989 (inactive)
same,normalized growth,"locus YDR101C, strain arx1, stronger effect = lower value",0.413 (active)
same,normalized growth,"locus YDR137W, strain rgp1, stronger effect = lower value",1.04 (inactive)
same,normalized growth,"locus YDR150W, strain NUM1, stronger effect = lower value",0.945 (inactive) and 0.826 (active)
same,normalized growth,"locus YDR159W, strain sac3, stronger effect = lower value",1.08 (inactive)
same,normalized growth,"locus YDR162C, strain NBP2, stronger effect = lower value",0.802 (active)
same,normalized growth,"locus YDR195W, strain ref2",1.06 (inactive)
same,normalized growth,"locus YDR297W, strain sur2, stronger effect = lower value",1 (inactive)
same,normalized growth,"locus YDR318W, strain mcm21, stronger effect = lower value",0.618 (active)
same,normalized growth,"locus YDR334W, strain swr1, stronger effect = lower value",1.02 (inactive)
same,normalized growth,"locus YDR335W, strain msn5, stronger effect = lower value",1.02 (inactive)
same,normalized growth,"locus YDR363W, strain ESC2, stronger effect = lower value",0.715 (active)
same,normalized growth,"locus YDR388W, stronger effect = lower value",0.695 (active)
same,normalized growth,"locus YDR392W, strain spt3, stronger effect = lower value",0.717 (active)
same,normalized growth,"locus YDR502C, strain sam2, stronger effect = lower value",0.708 (active)
same,normalized growth,"locus YEL003W, strain gim4, stronger effect = lower value",1.01 (inactive)
same,normalized growth,"locus YEL037C, strain rad23, stronger effect = lower value",0.992 (inactive)
same,normalized growth,"locus YEL061C, strain CIN8 (second series), stronger effect = lower value",1.03 (inactive)
same,normalized growth,"locus YEL061C, strain CIN8, stronger effect = lower value",0.907 (active)
same,normalized growth,"locus YER002W, strain NOP16, stronger effect = lower value",1 (inactive)
same,normalized growth,"locus YER015W, strain faa2, stronger effect = lower value",1.01 (inactive)
same,normalized growth,"locus YER016W, strain bim1, stronger effect = lower value",1.02 (inactive)
same,normalized growth,"locus YER110C, stronger effect = lower value",0.908 (inactive)
same,normalized growth,"locus YER111C, strain swi4, stronger effect = lower value",1.02 (inactive)
same,normalized growth,"locus YER155C, strain BEM2 (second series), stronger effect = lower value",0.943 (inactive)
same,normalized growth,"locus YER155C, strain BEM2, stronger effect = lower value",0.997 (inactive)
same,normalized growth,"locus YER167W, strain BCK2, stronger effect = lower value",0.641 (active)
same,normalized growth,"locus YFR010W, strain ubp6, stronger effect = lower value",0.988 (inactive)
same,normalized growth,"locus YGL078C, strain dbp3, stronger effect = lower value",0.817 (active)
same,normalized growth,"locus YGL086W, strain mad1, stronger effect = lower value",0.74 (active)
same,normalized growth,"locus YGL167C, strain pmr1, stronger effect = lower value",1.03 (inactive)
same,normalized growth,"locus YGL173C, strain kem1, stronger effect = lower value",0.997 (inactive)
same,normalized growth,"locus YGL227W, strain vid30, stronger effect = lower value",1.03 (inactive)
same,normalized growth,"locus YGL240W, strain doc1, stronger effect = lower value",1 (inactive)
same,normalized growth,"locus YGL248W, strain PDE1, stronger effect = lower value",0.735 (active)
same,normalized growth,"locus YGL253W, strain hxk2, stronger effect = lower value",0.975 (inactive)
same,normalized growth,"locus YGR078C, strain PAC10, stronger effect = lower value",0.818 (active)
same,normalized growth,"locus YGR135W, strain pre9, stronger effect = lower value",0.739 (active)
same,normalized growth,"locus YGR229C, strain SMI1, stronger effect = lower value",0.754 (active)
same,normalized growth,"locus YGR252W, strain gcn5, stronger effect = lower value",0.643 (active)
same,normalized growth,"locus YHR013C, strain ard1, stronger effect = lower value",0.844 (active)
same,normalized growth,"locus YHR027C, strain rpn1, stronger effect = lower value",1.03 (inactive)
same,normalized growth,"locus YHR030C, strain SLT2, stronger effect = lower value",0.911 (active) and 0.737 (active)
same,normalized growth,"locus YHR079C, strain IRE1 (second series), stronger effect = lower value",0.49 (active)
same,normalized growth,"locus YHR079C, strain IRE1, stronger effect = lower value",0.761 (active)
same,normalized growth,"locus YHR094C, strain hxt1, stronger effect = lower value",0.796 (active)
same,normalized growth,"locus YHR129C, strain ARP1, stronger effect = lower value",0.809 (active)
same,normalized growth,"locus YHR142W, strain chs7, stronger effect = lower value",0.947 (inactive)
same,normalized growth,"locus YHR200W, strain rpn10, stronger effect = lower value",0.786 (active)
same,normalized growth,"locus YIL066C, strain RNR3, stronger effect = lower value",0.798 (active)
same,normalized growth,"locus YIL073C, strain SPO22, stronger effect = lower value",0.69 (inactive)
same,normalized growth,"locus YIL125W, strain kgd1, stronger effect = lower value",0.899 (active)
same,normalized growth,"locus YIR030C, strain dcg1, stronger effect = lower value",0.768 (active)
same,normalized growth,"locus YJL092W, strain hpr5, stronger effect = lower value",1.02 (inactive)
same,normalized growth,"locus YJL095W, strain BCK1 (second series), stronger effect = lower value",1.03 (inactive)
same,normalized growth,"locus YJL095W, strain BCK1, stronger effect = lower value",0.622 (active) and 0.668 (active)
same,normalized growth,"locus YJL115W, strain asf1, stronger effect = lower value",1.03 (inactive)
same,normalized growth,"locus YJL129C, strain trk1, stronger effect = lower value",1.02 (inactive)
same,normalized growth,"locus YJL134W, strain LCB3, stronger effect = lower value",1.01 (inactive)
same,normalized growth,"locus YJL154C, strain vps35, stronger effect = lower value",1.04 (inactive)
same,normalized growth,"locus YJL164C, strain tpk1, stronger effect = lower value",0.911 (active)
same,normalized growth,"locus YJL166W, strain qcr8, stronger effect = lower value",0.942 (inactive)
same,normalized growth,"locus YJL168C, strain set2, stronger effect = lower value",1.02 (inactive)
same,normalized growth,"locus YJL187C, strain SWE1 (second series), stronger effect = lower value",0.453 (active)
same,normalized growth,"locus YJL187C, strain SWE1, stronger effect = lower value",1.01 (inactive)
same,normalized growth,"locus YJR043C, strain POL32, stronger effect = lower value",0.79 (active)
same,normalized growth,"locus YJR066W, strain TOR1, stronger effect = lower value",0.558 (active)
